The values below come from ChEMBL document CHEMBL1157539, “Thousands of chemical starting points for antimalarial lead identification” (Nature, 2010).

One may read the Inhibition as the change of the read-out against control, counted positive when it falls. Higher therefore signals strong suppression.

The first experiment has as its system Plasmodium falciparum. The experiment is described as follows: GSK_TCMDC: Inhibition of Plasmodium falciparum Dd2 in whole red blood cells, using parasite LDH activity as an index of growth. Test compounds present at 2uM. It counts as functional.
Consider `CCCNCc1ccc(-c2ccc(CN(CCOC)C(=O)c3ccccc3)cc2)nc1.O=C(O)C(F)(F)F`, for which the Inhibition stood at 25%.

With `COc1ccc(C(=O)Nc2nonc2-c2ccc(OC)c(OC)c2)cc1Cl`, the Inhibition worked out at 97%. In turn, `O=C(NCCN1CCCCC1)c1cccc(Nc2nccc(Nc3ccc(Oc4ccccc4)cc3)n2)c1` showed an Inhibition of 86%. `Cc1cc(NC(=O)Nc2ccc3ccn(C)c3c2)c2ccccc2n1` displayed an Inhibition of 69%. The same measure, in the same setting: the same measure for `Cc1nc2ccc(F)cc2n1C1CCN(C(=O)Cc2ccc(F)c(F)c2)CC1`: 99%; for `CC(C)[C@H](NC(=O)c1ccc(O)c(-c2cccc(C(F)(F)F)c2)c1)C(=O)NCCN1CCCCC1`: 29%; for `CCCCc1cc(NCC)nc(Nc2cccc(OC)c2)n1`: 69%.

A further experiment has as its system HepG2. The experiment is described as follows: GSK_TCMDC: Percent inhibition of human HepG2 cell line. Test compounds present at 10uM. Type of experiment: functional.
`CC(=O)N/N=C/[C@H](CCc1ccccc1)NC(=O)[C@H](CC(C)C)NC(=O)c1ccc(F)cc1`: the Inhibition worked out at 2%. The same measure, in the same setting: the same measure for `CN1CCN(CC(O)CNC(=O)Nc2ccc(Br)cc2)CC1.O=C(O)C(F)(F)F` (stereo not drawn): 5%; for `CCN1CCN(CCCNc2c3ccccc3nc3ccccc23)CC1.Cl`: 44%. In turn, `O=C(CSc1nnc(-c2ccccc2Br)[nH]1)c1c[nH]c2ccccc12` registered an Inhibition of 7%. Still for that read-out and setting: for `O=C(NCCCCCN1CCC(c2c[nH]c3ccccc23)CC1)Nc1ccc(I)c(Cl)c1` the value was 88%. Regarding `Cc1cccc2[nH]c(-c3cc(-c4cn[nH]c4)cnc3N)nc12`, the Inhibition came out at 37%. On the same count and under the same terms, for `COc1ccccc1C1CN(Cc2coc3ccccc3c2=O)Cc2ccccc2O1` (stereo not drawn) the value was 4%; for `CC(C)N1CCC(N(Cc2ccc(-c3ccc(C(F)(F)F)cc3)cc2)C(=O)Cn2c(SCc3cccc(F)c3F)cc(=O)c3c2CCC3)CC1.O=C(O)C(O)C(O)C(=O)O`, 44%; for `CC(C)CN(c1nc(C(=O)NNC(=O)[C@H](CC2CC2)NC(=O)c2cc3cc(OCCN(C)C)ccc3o2)cs1)C1CC1`, 0%. The same measure, in the same setting: the same measure for `O=C(O)C(F)(F)F.O=S(=O)(NCCN1CCCC1)c1cccc(-c2cccc(CNCc3ccccc3)c2)c1`: 32%; for `COc1ccc(CCn2c(=N)c(C(=O)NCc3ccc(C)cc3)cc3c(=O)n4ccccc4nc32)cc1`: 13%; for `COc1cc(Cc2cnc(N)nc2N)cc(OCCCCC2NC(=O)NC2=O)c1OC` (stereo not drawn): 2%.

For the compound `CN1CCCC(COc2cc3c(cc2Br)CCN3C(=O)Nc2ccc(-c3ccncc3)c(Cl)c2)C1` (stereo not drawn), the Inhibition is on record as 99%. On the same count and under the same terms, for `O=[N+]([O-])c1cccc(NC(=S)N2CCCN(Cc3ccc(C(F)(F)F)cc3)CC2)c1` the value was 11%. The same measure, in the same setting: for `CCCNCc1ccc(-c2ccc(CN(CCOC)C(=O)c3cnc(C)cn3)cc2)nc1.O=C(O)C(F)(F)F` the value was 0%. Same read-out and setting: the same measure for `COc1ccc2nccc(NC(=O)N3CCC(NCc4cc5c(F)ccc(F)c5[nH]4)CC3)c2n1.O=C(O)C(=O)O`: 6%; for `COc1cccc(Nc2nc(Nc3cccc(C#N)c3)cc(C(F)(F)F)n2)c1`: 15%. On to `CN1CCN(c2ccnc3ccc(NC(=O)Nc4ccc5c(c4)CCC5=O)cc23)CC1`, for which the Inhibition is on record as 8%.

For `CCOC(=O)C1=C(C)NC2=C(C(=O)CC(C)(C)C2)C1c1ccc(Cl)cc1` (stereo not drawn), the Inhibition is 4%. The same measure, in the same setting: for `O=C(/C=C/c1ccc(Cl)c(Cl)c1)NCCCCCN1CCC(NC(=O)c2cccc(Cl)c2)CC1` the value was 12%. Still for that read-out and setting: for `CC(C)[C@H](NCC(=O)c1ccccc1)C(=O)O.Cl` the value was 6%; for `CCN(CC)CCN(Cc1ccc(-c2ccc(Cl)cc2)cc1)C(=O)Cn1cc(CN(C)C)c(=O)nc1SCc1ccc(F)cc1`, 49%.

As for `Cc1ccc(C2CC(c3cccs3)=NN2C(=O)c2ccc(Br)o2)cc1` (stereo not drawn), the Inhibition is 11%. Take `CCC(C)(C)c1ccc(Oc2ccc(NC(=O)Nc3ccc(Cl)c(Cl)c3)cc2)cc1`: the Inhibition is reported as 13%. On the same count and under the same terms, for `Cc1ccc(Nc2nc(C)cc(N3CCN(CCc4ccccc4)CC3)n2)cc1` the value was 6%; for `O=C(NC1CCN(c2ccnc(Nc3ccc(F)cc3)n2)C1)c1cc2ccccc2s1` (stereo not drawn), 6%; for `Cc1ccc(O)c(-c2cc(C(=O)Nc3ccc(S(=O)(=O)N4CCCC(C)C4)cc3)[nH]n2)c1` (stereo not drawn), 27%.

`O=C(NCCN1CCC(NC(=O)c2ccc(-c3ccccn3)s2)CC1)c1cccc(C(F)(F)F)c1.O=C(O)C(F)(F)F` yielded an Inhibition of 4%.

As to `O=C(/C=C/c1ccc(Cl)c(Cl)c1)N1CCC(CCN2CCC(c3c[nH]c4ccncc34)CC2)CC1`, the Inhibition is 13%. Compound `O=C(/C=C/c1ccc(Cl)c(Cl)c1)NCCCCCN1CC[C@H](NC(=O)c2sc3ccccc3c2Cl)C1` gave an Inhibition of 26%.

`Cc1cnc(CN(Cc2ccc(-c3ccc(CNCCc4ccc(S(C)(=O)=O)cc4)cn3)cc2)C(=O)c2ccc([N+](=O)[O-])c(C)c2)cn1.O=C(O)C(F)(F)F` registered an Inhibition of 0%.
